Measurements published in PubChem BioAssay (NCI).
Where “and” joins values, the source holds several entries; their conditions need not be identical. Equal entries are not always repeated. The panel holds about 83,000 compounds, 20% with a hit somewhere; the sample as a whole holds those more often.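 Compound tested at a single concentration for 48 hours in 96-well plates; a percent growth value below 10 was scored as active.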 Calls of active or inactive are those of the source.

How the values were obtained:
Assay in all cases: NCI-60 one-dose screen, 48 h (100 = growth as untreated, 0 = no growth, -100 = all killed)
[1] = system: T-47D breast
[2] = system: BT-549 breast
[3] = system: MDA-MB-435 melanoma
[4] = system: SW-620 colon
[5] = system: MCF7 breast
[6] = system: HCT-116 colon
[7] = system: HCC-2998 colon
[8] = system: KM12 colon

Measured: growth

CCC(C)(c1ccc(O)c(C)c1)c1ccc(O)c(C)c1
active: [1]; 10 µM -5.53%
inactive: [2]; 10 µM 192% | [3]; 10 µM 78.8% | [4]; 10 µM 111% | [5]; 10 µM 111% | [6]; 10 µM 94% | [7]; 10 µM 107% | [8]; 10 µM 94.6%

O=Nc1ccc(Nc2ccccc2)cc1
inactive: [1]; 10 µM 63.2% | [2]; 10 µM 78.8% | [3]; 10 µM 83.6% | [4]; 10 µM 70.1% | [5]; 10 µM 67.2% | [6]; 10 µM 78.4% | [7]; 10 µM 93.8% | [8]; 10 µM 93.3%

Cn1c2nc3ccccc3c-2nc2ccccc21
inactive: [1]; 10 µM 78.9% and 72% | [2]; 10 µM 90.5% and 92.6% | [3]; 10 µM 109% and 125% | [4]; 10 µM 79% and 90% | [5]; 10 µM 77.3% and 67.5% | [6]; 10 µM 92.7% and 80.9% | [7]; 10 µM 118% and 102% | [8]; 10 µM 92.4% and 83.5%

COc1ccc(C(C#N)=C2C=CC(=NO)C=C2)cc1
inactive: [2]; 10 µM 106% | [3]; 10 µM 23.2% | [4]; 10 µM 12.1% | [5]; 10 µM 14.1% | [7]; 10 µM 105%
active: [1]; 10 µM 1.56% | [6]; 10 µM -37.2% | [8]; 10 µM -24.7%

S=C1SCN(CCc2ccccc2)CN1CCc1ccccc1
inactive: [1]; 10 µM 70.8% | [2]; 10 µM 129% | [3]; 10 µM 98.6% | [4]; 10 µM 89.4% | [5]; 10 µM 40.7% | [6]; 10 µM 102% | [7]; 10 µM 101% | [8]; 10 µM 96.8%

Nc1nc(N)c2cc(Sc3ccc4ccccc4c3)ccc2n1
active: [7]; 10 µM -39.4%
inactive: [1]; 10 µM 45.8% | [2]; 10 µM 67.4% | [3]; 10 µM 33.8% | [4]; 10 µM 18.9% | [5]; 10 µM 25.2% | [6]; 10 µM 15.4% | [8]; 10 µM 23.8%

O=C1c2ccccc2CCC1(Br)Br
inactive: [5]; 10 µM 21.6% | [7]; 10 µM 77.2% | [8]; 10 µM 87.2%
active: [1]; 10 µM -23.8% | [2]; 10 µM -31.9% | [3]; 10 µM 3.86% | [4]; 10 µM -45.5% | [6]; 10 µM -90%

N#CC(=C1C=CC(=NO)C=C1)c1ccccc1
active: [1]; 10 µM -8.58% | [2]; 10 µM -7.31% | [3]; 10 µM -20.7% | [4]; 10 µM 1.65% | [5]; 10 µM 8.32% | [6]; 10 µM -47.8% | [8]; 10 µM -57%
inactive: [7]; 10 µM 90.6%

Cc1cc(O)c2c(c1O)C(=O)C13C(=C2O)C(=O)C2C(O)C1C1C(O)C3C(=O)C3=C(O)c4c(O)cc(C)c(O)c4C(=O)C321 (centres undefined)
active: [1]; 10 µM -1.74% | [2]; 10 µM -53.3% | [3]; 10 µM -14.7% | [4]; 10 µM 8.3% | [5]; 10 µM 4.59% | [6]; 10 µM 2.8% | [7]; 10 µM -43.6% | [8]; 10 µM -53.3%

NCc1c(O)ccc2ccccc12
inactive: [1]; 10 µM 98.3% | [2]; 10 µM 101% | [3]; 10 µM 103% | [4]; 10 µM 107% | [5]; 10 µM 95.3% | [6]; 10 µM 102% | [7]; 10 µM 102% | [8]; 10 µM 96%

COc1ccc2c(c1)[nH]c1c(/C=C/c3ccccc3)nccc12
inactive: [1]; 10 µM 43.7% | [2]; 10 µM 61.8% | [3]; 10 µM 85% | [4]; 10 µM 72.1% | [5]; 10 µM 65.7% | [6]; 10 µM 29.9% | [7]; 10 µM 34.4% | [8]; 10 µM 71.1%

Cc1cc(Cl)ccc1NC(=O)/C(Cl)=C1/Sc2ccccc2NC1=O
inactive: [1]; 10 µM 50.3% | [2]; 10 µM 115% | [3]; 10 µM 99.7% | [4]; 10 µM 113% | [5]; 10 µM 70.8% | [6]; 10 µM 76.7% | [7]; 10 µM 119% | [8]; 10 µM 96.4%

S=P(N1CC1)(N1CC1)N1CC1
active: [7]; 100 µM -5.61%
inactive: [1]; 10 µM 103% and 98.1% | [1]; 100 µM 53.7% | [2]; 10 µM 102% and 85.8% | [2]; 100 µM 47.5% | [3]; 10 µM 105% and 97.2% | [3]; 100 µM 64.8% | [4]; 10 µM 110% and 93.6% | [4]; 100 µM 73% | [5]; 10 µM 69.5% | [5]; 100 µM 29.3% | [6]; 10 µM 95.9% and 73.8% | [6]; 100 µM 51.3% | [7]; 10 µM 109% | [8]; 10 µM 111% and 104% | [8]; 100 µM 83%

CN(C)c1ccc(/C=C/c2ccnc3ccccc23)cc1N
inactive: [1]; 10 µM 48.3% | [2]; 10 µM 60.3% | [3]; 10 µM 38.6% | [4]; 10 µM 78.4% | [5]; 10 µM 62.9% | [6]; 10 µM 49.3% | [7]; 10 µM 104% | [8]; 10 µM 61.5%

O=C1C(Cl)=C(Cl)C(Cl)(Cl)C(Cl)C1(Cl)Cl (centres undefined)
inactive: [1]; 10 µM 91.9% | [2]; 10 µM 96.4% | [3]; 10 µM 111% | [4]; 10 µM 105% | [5]; 10 µM 96.8% | [6]; 10 µM 102% | [7]; 10 µM 106% | [8]; 10 µM 109%

CC(=O)O[C@H]1C(=O)[C@@]2(C)[C@H]([C@H](OC(=O)c3ccccc3)[C@]3(O)C[C@H](OC(=O)[C@H](O)[C@@H](NC(=O)c4ccccc4)c4ccccc4)C(C)=C1C3(C)C)[C@]1(OC(C)=O)CO[C@@H]1C[C@@H]2O
2.94% (active) and 10.9% (inactive): [8]; 10 µM
inactive: [1]; 0.01 µM 35.5% | [1]; 2.5 µM 27.9% | [1]; 5 µM 32.5% | [1]; 10 µM 48.7% and 32.3% | [4]; 0.01 µM 24.4% | [4]; 2.5 µM 38.5% | [4]; 5 µM 50.3% | [4]; 10 µM 53.7% and 53.5% | [5]; 2.5 µM 14.3% | [5]; 5 µM 15.4% | [5]; 10 µM 15.4% and 15.3% | [8]; 0.01 µM 10.6%
active: [2]; 0.01 µM -1.3% | [2]; 10 µM 6.6% | [3]; 0.01 µM -84.7% | [3]; 2.5 µM -41.9% | [3]; 5 µM -19.9% | [3]; 10 µM -4.97% and -14.7% | [5]; 0.01 µM 8.89% | [6]; 0.01 µM 6.56% | [6]; 2.5 µM 2.87% | [6]; 5 µM 6.48% | [7]; 0.01 µM -65.6% | [7]; 2.5 µM -10.3% | [7]; 5 µM 0.255% | [7]; 10 µM -3.97% and -21.4% | [8]; 2.5 µM 1.85% | [8]; 5 µM 4.45%
11.9% (inactive) and 8.9% (active): [6]; 10 µM

Cn1ncc2cc3c(Nc4ccc(Cl)cc4)cccc3nc21
inactive: [1]; 10 µM 77.2% | [2]; 10 µM 97.4% | [3]; 10 µM 100% | [4]; 10 µM 97.5% | [5]; 10 µM 86.8% | [6]; 10 µM 85.6% | [7]; 10 µM 110% | [8]; 10 µM 90.8%

CCOC(=O)[C@]1(Br)CC[C@@]1(Br)C(=O)OCC
inactive: [1]; 10 µM 70.7% | [2]; 10 µM 123% | [3]; 10 µM 94.8% | [4]; 10 µM 76.2% | [5]; 10 µM 93.4% | [6]; 10 µM 88.9% | [7]; 10 µM 124% | [8]; 10 µM 142%
